Experimental data as given in PubChem BioAssay (NCATS).
A number with no mark means an inactive call. Inconclusive results are not listed. Entries that show only a call come without a potency. Calls of active or inactive are those of the source. Calls come from the whole dose curve; as a rule, active = well fitted curve in the direction sought with a large enough effect; inconclusive = small, poorly fitted or top-dose-only effect, or another doubt; inactive = no such curve, though single readings can be large; an effect the other way counts as inactive or inconclusive.

How the values were obtained:
[1] = molecular target: Cytochrome P450 3A4 (Homo sapiens) (UniProt P08684); assay: qHTS Assay for Activators of Cytochrome P450 3A4 (AID 885); note: nearly all actives have a fitted effect of over 65% in size
How it was run: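 Steps: enzyme/substrate mix dispensed; compound added, 10 min RT; NADPH regeneration solution added, 60 min RT; luciferin detection buffer stops reaction; 20 min later luminescence measured.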

[2] = molecular target: Cytochrome P450 3A4 (Homo sapiens) (UniProt P08684); assay: qHTS Assay for Inhibitors and Substrates of Cytochrome P450 3A4 (AID 884); note: series mostly up to about 57 µM; nearly all actives have a fitted effect of over 50% in size
How it was run: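 20 nM human CYP3A4 with 25 uM Luciferin-PPXE (at KM) in 200 mM KPO4, preincubated 10 min with compound; NADPH regeneration started a 60 min RT reaction. Luciferin detected by luminescence, normalized to 57 uM ketoconazole as full inhibition.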

[3] = Confirmation and Secondary Assay for Modulators of Hemoglobin Beta Chain Splicing at IVS2 654 locus (AID 910);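 note: per-well total GFP intensity by laser scanning cytometry after 2-day treatment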
How it was run: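 HeLa cells stably carrying EGFP interrupted by mutant beta-globin IVS2-654 intron (CMV-driven) were treated with compound for 2 days at 37C; corrected splicing was scored as total peak GFP intensity per well (488 nm excitation, 500-520 nm emission).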

[4] = Confirmation and Secondary Assay for Modulators of Hemoglobin Beta Chain Splicing at IVS2 705 locus (AID 930);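 note: HeLa cells stably expressing the EGFP-705 splicing reporter; series mostly up to about 46 µM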
How it was run: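 HeLa cells stably carrying EGFP interrupted by mutant beta-globin IVS2-705 intron (CMV-driven) were seeded at 500 cells/well, treated next day with compound for 2 days at 37C; corrected splicing restores EGFP, read as total peak GFP intensity per well.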

[5] = molecular target: Cytochrome P450 2D6 (Homo sapiens) (UniProt P10635); assay: qHTS Assay for Inhibitors and Substrates of Cytochrome P450 2D6 (AID 891);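 note: luciferin methyl ether substrate demethylated by CYP2D6 with NADPH regeneration; nearly all actives have a fitted effect of over 60% in size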
How it was run: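 Human CYP2D6 (5 nM) with 30 uM Luciferin-ME EGE (at Km) in 100 mM KPO4, compound preincubated 10 min, then NADPH regeneration system for 60 min at room temperature. Luciferin read by luminescence; normalized to 1.43 uM quinidine.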

[6] = molecular target: Cytochrome P450 2C19 (Homo sapiens) (UniProt P33261); assay: qHTS Assay for Inhibitors and Substrates of Cytochrome P450 2C19 (AID 899); note: nearly all actives have a fitted effect of over 60% in size
How it was run: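 NADPH-dependent conversion of Luciferin-H EGE (10uM, at KM) by 5nM enzyme in 50mM KPO4, 60 min at 37C following 10 min compound preincubation. Stopped with luciferin detection buffer; luminescence read after 20 min.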

Chain of Cytochrome P450 3A4 (Homo sapiens) (P08684 whole entry, looked up): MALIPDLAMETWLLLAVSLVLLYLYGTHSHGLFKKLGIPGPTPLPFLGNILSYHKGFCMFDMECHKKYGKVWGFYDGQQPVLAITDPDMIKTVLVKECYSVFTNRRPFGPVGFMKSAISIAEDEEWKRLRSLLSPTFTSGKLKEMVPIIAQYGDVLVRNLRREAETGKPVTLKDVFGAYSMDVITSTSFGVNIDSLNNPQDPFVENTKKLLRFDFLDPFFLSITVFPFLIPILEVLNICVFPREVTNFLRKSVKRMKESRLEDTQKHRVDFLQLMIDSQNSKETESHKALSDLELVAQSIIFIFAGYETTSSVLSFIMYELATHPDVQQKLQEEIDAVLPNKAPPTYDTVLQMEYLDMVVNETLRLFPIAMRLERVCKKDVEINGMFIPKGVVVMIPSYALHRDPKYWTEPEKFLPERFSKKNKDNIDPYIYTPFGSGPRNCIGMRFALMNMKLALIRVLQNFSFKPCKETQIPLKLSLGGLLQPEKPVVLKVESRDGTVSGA
Chain of Cytochrome P450 2D6 (Homo sapiens) (P10635 whole entry, looked up): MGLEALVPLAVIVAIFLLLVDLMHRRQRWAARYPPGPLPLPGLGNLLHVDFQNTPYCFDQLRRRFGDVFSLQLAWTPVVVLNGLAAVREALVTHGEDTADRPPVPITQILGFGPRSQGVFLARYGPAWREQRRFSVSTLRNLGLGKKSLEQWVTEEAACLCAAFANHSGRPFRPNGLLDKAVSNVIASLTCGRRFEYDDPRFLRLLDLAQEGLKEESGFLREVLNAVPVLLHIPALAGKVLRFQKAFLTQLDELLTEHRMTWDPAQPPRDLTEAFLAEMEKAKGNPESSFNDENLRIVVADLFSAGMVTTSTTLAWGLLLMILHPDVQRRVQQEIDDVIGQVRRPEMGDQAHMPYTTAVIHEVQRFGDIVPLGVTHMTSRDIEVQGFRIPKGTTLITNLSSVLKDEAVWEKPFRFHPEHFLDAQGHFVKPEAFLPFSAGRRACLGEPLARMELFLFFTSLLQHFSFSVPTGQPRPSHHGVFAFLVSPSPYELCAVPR
Chain of Cytochrome P450 2C19 (Homo sapiens) (P33261 whole entry, looked up): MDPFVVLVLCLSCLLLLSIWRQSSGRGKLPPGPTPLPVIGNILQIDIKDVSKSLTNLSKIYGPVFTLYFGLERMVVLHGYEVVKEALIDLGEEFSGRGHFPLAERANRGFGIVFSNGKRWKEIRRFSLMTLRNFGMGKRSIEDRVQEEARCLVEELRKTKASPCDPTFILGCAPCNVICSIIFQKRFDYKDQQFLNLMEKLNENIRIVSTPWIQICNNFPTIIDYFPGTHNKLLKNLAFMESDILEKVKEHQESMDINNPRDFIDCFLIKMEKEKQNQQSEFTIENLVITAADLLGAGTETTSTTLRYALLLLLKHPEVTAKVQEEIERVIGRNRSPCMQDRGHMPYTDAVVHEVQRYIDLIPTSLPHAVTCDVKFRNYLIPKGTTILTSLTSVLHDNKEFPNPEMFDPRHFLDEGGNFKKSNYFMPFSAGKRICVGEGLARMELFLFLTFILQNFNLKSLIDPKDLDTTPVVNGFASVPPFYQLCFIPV

For CCc1cc2c(nc1CC)CCN(CC/C(C)=N/OC[C@@H](O)COCc1ccco1)C2, the activity change, positive = activation [1] was -38.2% [at 11.4 µM].

In the case of COc1ccc(/C=C/C(=O)c2cc(O)ccc2O)cc1, the Potency [2] is reported as “inactive”, the outcome [3] is reported as “inactive” and the outcome [4] is reported as “inactive”.

In the case of CC(=O)OCC1OC(C#Cc2ccc(C(C)(C)C)cc2)C=CC1OC(C)=O (configuration not stated), the activity change, negative = inhibition [2] is reported as -26.6% [at 11.4 µM], the Potency [5] is reported as “inactive” and the Potency [6] is reported as “inactive”.
